Sampled rows, rich in hits. Any-hit rate of the full collection: about 8.8%.
HPGD inh: HPGD (human) dehydrogenase inhibition; hit rate 4.3% among 150,000; Potency, µM, for the others: top-dose activity change, negative = inhibition, hits mostly inhibitors; purified HPGD, NADH fluorescence kinetic, PGE2 substrate; P15428; active = well fitted inhibition curve with a large enough effect, not every such curve was filed as active; inconclusive = small, poorly fitted or top-dose-only effect, or another doubt; inactive = no such curve, though single readings can be large or run the other way; note: % is set by controls: 0 for no effect and ±100 for the full control effect
Target sequence (P15428 whole entry, looked up): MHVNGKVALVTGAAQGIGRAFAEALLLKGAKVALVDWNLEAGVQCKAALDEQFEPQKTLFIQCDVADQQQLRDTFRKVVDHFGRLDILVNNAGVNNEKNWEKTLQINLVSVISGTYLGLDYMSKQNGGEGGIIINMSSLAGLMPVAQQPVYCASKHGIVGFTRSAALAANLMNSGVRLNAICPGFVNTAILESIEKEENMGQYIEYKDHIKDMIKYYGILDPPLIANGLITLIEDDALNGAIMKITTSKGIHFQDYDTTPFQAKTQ
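NADH formation kinetics: reaction with 30 uM PGE2 and 1 mM NAD+ (final), 20 nM enzyme, Tris-HCl pH 8 with Tween 20, after 15 min compound preincubation at room temperature. Fluorescence change, last versus first of five reads.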
Lamin A splicing: LMNA splicing modulation; AID 1487; HeLa LMNA splicing GFP/RFP minigene ratio, 48 h; hit rate 0.01% among 200,000; Potency, µM (top dose mostly 46.1 µM), inactives show at the top dose ratio change, negative = inhibition, most hits filed as inhibitors; active = well fitted inhibition curve with a large enough effect in the signal ratio, with a control signal flat, not every such curve was filed as active; inconclusive = small, poorly fitted or top-dose-only effect, or effect the other way, or a change in a side signal; the % refers to the signal ratio; note: % is set by controls: 0 for no effect and ±100 for the full control effect
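S3 HeLa stable clones carrying a lamin A-EGFP splicing minigene plus DsRed2 were seeded at 600 cells/well in Opti-MEM with 2% FBS, pin-dosed and incubated 48 h at 37°C. Acumen cytometry (488 nm) gave the GFP/RFP total-intensity ratio.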
HTT cytoprotect: cytoprotection in Huntington HTT-Q103 PC12 cell model; Potency, µM (doses to about 56.4 µM), inactives show cytoprotection (ATP increase), most hits filed as activators; PC12 HTT-Q103 induced, cytoprotection, ATP luminescence, 40 h; hit rate 0.14% among 230,000; AID 1471; note: % of control where 0% means no effect; nearly all actives have a fitted effect of over 45% in size
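PC12 cells stably carrying ecdysone-inducible Htt exon 1 (Q103)–GFP were induced with 100 nM tebufenozide (final) alongside library compounds in a dose series. Cytoprotection was scored as retained ATP by ATPlite luminescence.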
HttQ103 aggreg: mutant huntingtin aggregation inhibition; Potency, µM (series often up to 46.1 µM), inactives show at the top dose activity change, negative = inhibition, usual class: inhibitors; hit rate 1.1% among 220,000; PC12 HttQ103-GFP aggregates, Acumen cytometry, 40 h; note: % is set by controls: 0 for no effect and ±100 for the full control effect; nearly all actives have a fitted effect of over 60% in size
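Steps: seed 1500 PC12 HTTQ103-GFP cells/well; add tebufenozide, 100 nM final; add compound titration; add ATPLite reagent; quantify GFP aggregates by laser scanning cytometry.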
ALDH1A1 block: blocks purified human ALDH1A1 activity; Potency, µM (top dose mostly 75.3 µM), for the others: at the top dose activity, negative = inhibition, actives largely listed as inhibitors; AID 1030; P00352; hit rate 7.3% among 220,000; Purified ALDH1A1, NADH fluorescence, propionaldehyde substrate; active = well fitted inhibition curve with a large enough effect, not every such curve was filed as active; inconclusive = small, poorly fitted or top-dose-only effect, or another doubt; inactive = no such curve, though single readings can be large or run the other way;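 note: plate controls were no enzyme wells and a reference inhibitor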
Target sequence (P00352 whole entry, looked up): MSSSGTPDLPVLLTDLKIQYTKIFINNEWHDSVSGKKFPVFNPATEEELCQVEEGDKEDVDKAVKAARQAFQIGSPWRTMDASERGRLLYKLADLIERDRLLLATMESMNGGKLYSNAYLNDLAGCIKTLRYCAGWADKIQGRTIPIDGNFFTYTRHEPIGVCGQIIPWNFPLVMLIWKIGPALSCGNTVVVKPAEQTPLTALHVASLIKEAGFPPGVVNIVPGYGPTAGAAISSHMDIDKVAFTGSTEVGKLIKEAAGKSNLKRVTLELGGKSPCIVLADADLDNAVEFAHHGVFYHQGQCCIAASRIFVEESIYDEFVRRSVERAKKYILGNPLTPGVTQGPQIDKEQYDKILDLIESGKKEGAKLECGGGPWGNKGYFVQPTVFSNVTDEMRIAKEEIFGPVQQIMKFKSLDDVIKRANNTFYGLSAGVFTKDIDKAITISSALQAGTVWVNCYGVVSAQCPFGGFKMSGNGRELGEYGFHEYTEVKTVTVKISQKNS
* marks the source's active call; other numbers are inactive results; ? = inconclusive; . = no result given; [ ] = another dose, or the depositor's remark. Unless noted, calls come from the whole dose curve; as a rule, active = well fitted curve in the direction sought with a large enough effect; inconclusive = small, poorly fitted or top-dose-only effect, or another doubt; inactive = no such curve, though single readings can be large; an effect the other way counts as inactive or inconclusive. Potency is the fitted concentration of half-maximal effect.

SMILES	HPGD inh	Lamin A splicing	HTT cytoprotect	HttQ103 aggreg	ALDH1A1 block
CCc1nnc(SCc2ccc(CSc3nnc(CC)n3N)cc2)n1N	-6%	14%	7%	-3%	-1%
c1ccc(N2CCN(Cc3ccnc4ccccc34)CC2)cc1	-14%	?	6%	-7%	16µM*
O=C(CCc1ccccc1)NNC(=S)NC(=O)c1ccccc1	-26%	-18%	-24%	-15%	18µM*
O=C(OC1CCOC1=O)c1ccc(Cl)c(S(=O)(=O)N2CCCCC2)c1 (stereo not given)	.	12%[46 µM]	1%	-4%	-3%
CC(=O)Nc1cccc(Oc2ncnc3scc(-c4ccc(C)cc4)c23)c1	28µM*	?	-10%[10 µM]	21%	?
COc1ccccc1CN(Cc1cc2cc(C)ccc2[nH]c1=O)Cc1nnnn1CC1CCCO1 (stereo not given)	-14%	1%	-24%	-16%	?
CC(=O)N1N=C(c2ccc(C)o2)CC1c1cccc(F)c1 (stereo not given)	.	-6%[46 µM]	30%[10 µM]	21%[9.22 µM]	14µM*
CCNc1ncc2nc(-c3cc(F)cc(F)c3)c(=O)n(-c3ccccc3)c2n1	?	.	-84%	.	?
COc1ccc(-n2cc(C(=O)NCCc3cc(OC)ccc3OC)c3ccccc3c2=O)cc1	.	-16%[46 µM]	.	.	.
N[C@](CC1c2ccccc2Oc2ccccc21)(C(=O)O)[C@H]1C[C@@H]1C(=O)O	.	.	-22%	.	2%
Cc1cc(C(=O)CCl)c(C)n1Cc1ccco1	.	.	3%	?	0.1µM*
COc1ccc2c(c1)O[C@H](c1ccc3c(c1)OCO3)[C@@H](OC(=O)Nc1ccc(OC(F)F)cc1)C2=O	-6%	.	-58%	.	6%
CCc1ccccc1NC(=O)CN1C(=O)CCc2cc(S(=O)(=O)N3CCCCC3)ccc21	.	17%[46 µM]	.	.	.
O=C(c1ccco1)N1N=C(c2cccs2)CC1c1ccc(F)cc1 (stereo not given)	-23%	7%	-2%	-30%	20µM*
COc1ccccc1CNc1ncncc1-c1ccccc1C	-13%	-6%	13%	.	?
O=C(Nc1ccc(S(=O)(=O)NCC2CCCO2)cc1)c1cnccn1 (stereo not given)	.	4%[46 µM]	-30%[10 µM]	-18%[9.22 µM]	2%
O=C(c1ccc2snnc2c1)N1CCCCC1	16µM*	1%	4%[10 µM]	12%	-6%
C=CCC1(O)C=CCC2C3C4C(OC(C)(C)C)C2C1C34 (stereo not given)	.	.	-16%[10 µM]	.	16%[13.5 µM]
COc1cccc(=O)c2c(C)n(CC(=O)c3ccccc3)c(C)c12	.	-3%[46 µM]	-6%[10 µM]	-1%[9.22 µM]	?
O=C1CCCC(O)=C1C(C#Cc1ccccc1)C1=C(O)CCCC1=O	4µM*	?	6%[10 µM]	12%	6.3µM*
CN(C)S(=O)(=O)c1ccc2c(c1)nc(CCC(=O)Nc1ccc3c(c1)OCO3)n2C	-16%	?	.	15%	5µM*
Cc1ccc(NC(=O)CCC(=O)OCC(=O)c2ccc(Oc3ccc([N+](=O)[O-])cc3)cc2)c(C)c1	-5%	1%	1%	-4%	22µM*
O=C(Cn1cnc2c(nnn2Cc2ccccc2F)c1=O)NCc1ccco1	32µM*	16%	-28%	28%	-2%
Cc1ccc(C(=O)N/N=C2\CCSC2)cc1[N+](=O)[O-]	-7%	-9%	.	?	13µM*
CCn1c(SCC(=O)N/N=C/c2ccccc2OCC(=O)O)nnc1-c1ccc(C)cc1	.	.	6%[10 µM]	4%[9.22 µM]	.
SMILES	HPGD inh	Lamin A splicing	HTT cytoprotect	HttQ103 aggreg	ALDH1A1 block
COc1ccc(-c2nc3cnc(OC)nc3n(-c3ccccc3)c2=O)cc1	.	1%	10%	.	?
Nc1cc(-c2ccco2)no1	-15%	17%	2%[10 µM]	30%	4.5µM*
Cc1ccc(S(=O)(=O)NCC(=O)N(CC(=O)NCc2ccco2)Cc2ccco2)cc1	.	-18%[46 µM]	4%[10 µM]	16%[9.22 µM]	8.9µM*
CCNc1nc(NCC)n2c(SCc3ccc(F)cc3)nnc2n1	-6%	-3%	13%[10 µM]	2.5µM*	-2%
Cc1cc(C)c(NC(=O)Cn2nc3c(cc2=O)CCCC3)c(C)c1	.	-11%[46 µM]	.	.	.
Cc1onc(-c2ccccc2Cl)c1C(=O)Nc1nnc(-c2ccc(Cl)cc2Cl)s1	?	?	24%[10 µM]	35µM*	?
CN(C)C(=O)c1ccc(-c2nnc(NCc3ccccc3)c3ccccc23)cc1	2.5µM*	-5%	22%[10 µM]	?	?
Fc1ccc(NC(=S)NCCc2ccccc2)c(F)c1F	25µM*	-11%	2%	-9%	?
CCOC(=O)Cn1c(=O)n(CC2CCCO2)c2nc(-c3ccc(C)cc3)nc(C(N)=O)c21 (stereo not given)	.	-11%[46 µM]	.	.	.
C[C@@H]1CC[C@]2(C(=O)O)CC[C@]3(C)C(=CCC4[C@@]5(C)C[C@@H](O)[C@H](O)[C@@](C)(CO)C5CC[C@]43C)C2[C@H]1C (stereo not given in full)	-15%	.	.	.	9%
CCNc1ncnc2c1nnn2C	.	-6%[46 µM]	.	.	.
CC1=C(C(=O)N2CCN(c3cccc(Cl)c3)CC2)C2(CCCCC2)OC1=O	.	-1%[46 µM]	.	.	.
N#Cc1ccccc1NS(=O)(=O)c1ccc(N2CCCCS2(=O)=O)cc1	.	-7%[46 µM]	.	.	.
C#CCSC1=C(C#N)C(c2cccs2)C(C(=O)OCC)=C(C)N1 (stereo not given)	-23%	-6%	-21%	-3%	25µM*
COc1ccccc1N1CCN(Cc2c[nH]c3ccccc23)CC1	.	.	-13%[10 µM]	-19%[9.22 µM]	.
NC(=O)/N=N/C(N)=O	10µM*	.	-2%	.	0.45µM*
CNc1nc(-c2ccc(C(=O)N(C)C)cc2)nc2ccccc12	.	-5%	-170%	.	4%
O=C(Cn1c(=O)ccc2cc(S(=O)(=O)N3CCCC3)ccc21)NCc1ccc(F)cc1	.	6%[46 µM]	.	.	.
COc1ccc(CN2CCNC(=O)C2CC(=O)NCc2cn3ccc(C)cc3n2)c(OC)c1 (stereo not given)	.	21%[46 µM]	-4%[10 µM]	8%[9.22 µM]	?
O=[N+]([O-])c1ccc(-c2csc(Nc3ccccc3)[n+]2Cc2ccccc2)cc1	-21%	?	-45%[1.9 µM]	3%	32µM*
COc1ccc(S(=O)(=O)NCC(c2ccco2)N2CCN(c3ccccc3F)CC2)cc1OC (stereo not given)	.	-11%[46 µM]	.	.	.
CC1CN(CC(O)COC(c2ccccc2)c2ccccc2)CC(C)O1 (stereo not given)	-6%	-5%	5%[10 µM]	-2%	25µM*
CN(Cc1ccccc1)c1ccc2nnc(-c3ccccc3)n2n1	-24%	?	.	35µM*	7%
COC(=O)c1ccc(C(=S)N2CCCCC2)cc1	.	13%[46 µM]	13%[10 µM]	-4%	-6%
CCCn1c(CNc2ccc(Br)cc2)nc2ccccc21	-15%	2%	-13%	11µM*	2%
CC(C)Cn1cc(NC(=O)N2CCN(c3ccccc3F)CC2)c2ccccc2c1=O	.	-11%[46 µM]	.	.	.
CCc1nnc(NC(=O)CSc2nnc(Cc3cc(=O)[nH]c(=O)[nH]3)n2-c2cccc(OC)c2)s1	.	15%[9.22 µM]	-23%	8%	?

From PubChem
